Data published in PubChem BioAssay AID1671448 (Corson Lab, School of Medicine, Indiana University, 2021).
Among all 20,000 compounds or so, about 660 (3.3%) were called active. The sample holds actives, similar compounds and a random draw of the others, so the mix is not that of the screen.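 The calls were made as follows: active = enzyme reaction rate more than 3 SD below the solvent-only control wells on the same plate; inactive = the rest.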

Target: Ferrochelatase, mitochondrial (Homo sapiens) (UniProt P22830)
Sequence (P22830 whole entry, looked up): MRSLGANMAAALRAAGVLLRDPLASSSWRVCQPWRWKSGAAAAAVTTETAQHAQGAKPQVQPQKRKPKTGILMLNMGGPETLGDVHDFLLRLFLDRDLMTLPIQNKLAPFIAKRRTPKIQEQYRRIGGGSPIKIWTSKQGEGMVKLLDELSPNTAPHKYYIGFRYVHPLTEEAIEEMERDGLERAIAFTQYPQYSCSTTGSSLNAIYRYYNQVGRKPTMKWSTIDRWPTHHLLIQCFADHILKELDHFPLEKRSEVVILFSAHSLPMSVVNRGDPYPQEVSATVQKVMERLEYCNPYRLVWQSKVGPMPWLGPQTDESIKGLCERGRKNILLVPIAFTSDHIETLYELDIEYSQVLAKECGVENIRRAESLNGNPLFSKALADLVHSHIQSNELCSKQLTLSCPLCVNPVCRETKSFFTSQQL
Experiment: FECH heme synthesis enzyme blockers – biochemical, purified FECH, Ni-mesoporphyrin absorbance, primary screen (AID 1671448)
Details: Ni-mesoporphyrin absorbance 550 nm, screened at 10 µM (by protocol)

| SMILES | outcome |
| --- | --- |
| CN1CCN(Cc2ccc(-n3cccn3)cc2)CC1C(=O)O (stereo not given) | inactive |
| Cc1cc(Sc2ccc(NC(=O)Nc3ccc(F)c(Cl)c3)cc2)n2ncnc2n1 | inactive |
| COC(C)(C)Cn1ccnc1-c1ccc(Oc2ncccn2)cc1 | inactive |
| CCN(CC)Cc1cnc2c(C(=O)N3CCC(Cn4cccn4)CC3)cnn2c1 | active |
| COc1ccc(C(=O)N2CCc3[nH]nc(-c4ccc(F)c(F)c4)c3C2)c(O)c1 | inactive |
| CC1CNC(=O)CCN1Cc1ccc2cccc(Cl)c2n1 (stereo not given) | inactive |
| Cc1cc(C)cc(CCC(=O)NC(C)c2n[nH]c(C)n2)c1 (stereo not given) | inactive |
| Cc1cc(C)n(CCNC(=O)c2cc(-c3ccccc3)n[nH]2)c(=O)n1 | inactive |
| CCCc1cc(Sc2ccc(NC(=O)Nc3cccc(F)c3)cc2)n2ncnc2n1 | inactive |
| CCc1nc(C)c(C(=O)N2CCN(c3nsc4ccccc34)CC2)o1 | inactive |
| Cc1ccc(-c2cc(N3CCN(S(=O)(=O)c4ccccc4)CC3)ncn2)cc1 | inactive |
| COc1ccc(OC)c(Nc2nc(N(C)C)nc3c2cnn3-c2ccccc2)c1 | inactive |
| CCCS(=O)(=O)N1CCC(n2c(C(F)(F)F)nc3cccnc32)CC1 | inactive |
| COc1cccc(Cn2c(CNS(=O)(=O)c3cccc(Cl)c3)nc3cccnc32)c1 | inactive |
| COc1ccc(C(=O)N(Cc2nc3nc(C)cc(C)n3n2)c2ccc(F)cc2)cc1 | inactive |
| Cc1ccc(OCC(=O)Nc2cc(C)nn2-c2ncnc3c2cnn3-c2cccc(C)c2C)cc1 | inactive |
| Cc1cc(C)nc(SC(C)c2n[nH]c(Cc3ccccc3)n2)n1 (stereo not given) | inactive |
| Cc1nc(C(C)C)sc1CNC(=O)c1cn(CC2CCCNC2)nn1 (stereo not given) | inactive |
| O=C(c1ccncc1)N1CC[C@@H](c2ccc3ccccc3c2)[C@H](O)C1 | inactive |
| O=C(CSc1nc(-c2ccco2)nc2cc(=O)[nH]n12)NCCCc1ccccc1 | inactive |
| Cc1ccc(C(=O)Nc2nc3n(n2)C(c2ccccc2)C=C(c2ccc(Cl)cc2)N3)cc1 (stereo not given) | inactive |
| CCc1c(C)nc2ncnn2c1Sc1ccc(NC(=O)CC(C)C)cc1 | inactive |
| Cc1nc(N2CCCCC2)ncc1C(=O)N1CCC2(CCN(C)C2)CC1 | inactive |
| O=C1CC(c2cccnc2)c2cnn(CC3CC3)c2N1 (stereo not given) | inactive |
| O=C(Nc1nc2n(n1)C(c1ccccc1)C=C(c1ccc(Cl)cc1)N2)c1ccc(F)cc1 (stereo not given) | inactive |
| CCOC(=O)CCc1c(C)nc2nc(CNc3ccccc3F)[nH]n2c1=O | active |
| O=C(c1csc(S(=O)(=O)NCc2ccc(F)cc2)c1)N1CCCC1 | inactive |

| SMILES | outcome |
| --- | --- |
| CCOc1c(N2CCc3ccccc3C2)c(=O)c1=O | inactive |
| CCOC(=O)Cn1c(=O)n(-c2ccc(C)c(C)c2)c2nc(-c3cccc(F)c3F)nc(C(N)=O)c21 | inactive |
| CC(C(=O)NCCc1ccc(S(N)(=O)=O)cc1)N1C(=O)CC(C)(C)Sc2ccccc21 (stereo not given) | inactive |
| CN1CCC(Cc2noc(CCc3nc4cccnc4n3C)n2)CC1 | inactive |
| Cc1ccnc(C(NC(=O)c2ccccc2-n2cncn2)C2CC2)c1 (stereo not given) | inactive |
| CCc1nc2nc(C)[nH]n2c(=O)c1NC(=O)Nc1cccc(C(F)(F)F)c1 | inactive |
| Cn1nc(-c2ccccc2)c(-c2ccccc2)c(C(=O)Nc2ccc(S(N)(=O)=O)cc2)c1=O | inactive |
| CCOc1ccc(-c2nc(CSc3nc4c(c(=O)[nH]3)CCCC4)c(C)o2)cc1OC | inactive |
| O=C(NC(Cn1cccn1)c1ccccc1)c1cc2n(n1)CCNC2 (stereo not given) | inactive |
| CCCc1c(C)nc2ncnn2c1Sc1ccccc1NC(=O)c1cccs1 | inactive |
| CCc1cc(-c2nccn2CCCc2nn[nH]n2)on1 | inactive |
| CCCN(CCC)C(=O)C1CCCN(c2ncnc3c2nc2n3CCCCC2)C1 (stereo not given) | inactive |
| O=C(NCc1ccccn1)C1CCN(c2ccc(-c3ccc(Br)s3)nn2)CC1 | inactive |
| Cc1cc(C)n2nc(CN(C(=O)c3ccco3)c3ccc(Cl)cc3)nc2n1 | inactive |
| CC(C)CCNC(=O)c1nc[nH]c1C(=O)NCC(C)(C)C | inactive |
| CCc1cc(Sc2ccccc2NC(=O)c2ccc(Br)cc2)n2nc(C)nc2n1 | inactive |
| COc1cccc2c1OCC(CN1CCC(O)(c3ccc(C)cn3)CC1)=C2 | inactive |
| COc1ccc(-c2cc3n(n2)CCC(=O)N3Cc2ccc(C(=O)NCCN3CCCC3)cc2)cc1 | inactive |
| O=C(O)CSc1nnc(C2CCCNC2)n1-c1cccc(Cl)c1 (stereo not given) | inactive |
| Cn1c(=O)n(CC(=O)N2CCOCC2)c(=O)c2cnc(-c3ccccc3)nc21 | active |
| Cc1ccccc1CN1CCN(CC(=O)Nc2cccc(Cl)c2C)S1(=O)=O | active |
| CCOc1ccc(CCNC(=O)CN2C(=O)C=C(CC(=O)OC)Nc3ccccc32)cc1OCC | inactive |
| O=C(O)c1cccnc1CN1CCN(Cc2ccc3c(c2)OCO3)CC1 | inactive |
| CCc1cc(Sc2ccccc2NC(=O)c2cccc(Cl)c2)n2nc(C)nc2n1 | active |
| CCC(C)N(Cc1ccsc1)C(=O)c1cn2c(n1)CNCC2 (stereo not given) | inactive |
| Cn1c(=O)n(CC(=O)NCc2cccs2)c(=O)c2cnc(-c3ccccc3)nc21 | inactive |
| O=C1CN(S(=O)(=O)c2cc(C(=O)N3CCCC3)cs2)c2ccccc2N1 | inactive |

| SMILES | outcome |
| --- | --- |
| CCc1cc(Sc2ccc(NC(=O)Cc3cccs3)cc2)n2ncnc2n1 | inactive |
| C=CC[C@@H]1CC=C[C@@H](C)N1C(=O)Cc1c(C)nc(C)[nH]c1=O | inactive |
| COc1ccccc1C(=O)Nc1cc(C)nn1-c1ncnc2c1cnn2-c1ccc(C)cc1C | inactive |
| CCCc1cc(NCc2ccc(OC)cc2)n2nc(-c3cccnc3)nc2n1 | inactive |
| Cc1ccc(-c2ccnc(-c3ccc(CCC(=O)O)cc3)n2)c(C)n1 | inactive |
| O=C(Nc1ccccc1)c1cc2n(n1)CCN(Cc1cnc[nH]1)C2 | inactive |
| COc1ccccc1NC(=O)CN1CCN(Cc2ccccc2C)S1(=O)=O | inactive |
| CCOc1ccc(S(=O)(=O)NCCn2c(-c3ccccc3)nc3cccnc32)cc1 | inactive |
| O=S(=O)(NCCCc1nc2ccccc2o1)NCc1ccccc1 | inactive |
| OCCCc1nc2ccccc2n1-c1ccc2[nH]ccc2c1 | inactive |
| NC(=O)c1cccc(CC2CCN(C(=O)CCc3cn4ccccc4n3)C2)c1 (stereo not given) | inactive |
| OCc1csc(N2CCC(CO)(Cc3ccccc3Cl)CC2)n1 | inactive |
| CCN(CC)Cc1cnc2c(C(=O)Nc3cccc4cc(C)oc34)cnn2c1 | inactive |
| Nc1ccc(S(=O)(=O)Nc2cccc(Cl)c2)cc1S(N)(=O)=O | active |
| CNS(=O)(=O)c1ccc(C2NCCc3[nH]cnc32)cc1 (stereo not given) | inactive |
| Cc1ccsc1CN(CCO)C(=O)c1ccc2c(c1)CCCO2 | inactive |
| CCn1ccc(-c2n[nH]c(=O)n2Cc2ccccc2F)n1 | inactive |
| CCc1ccc(NC(=O)CN2CCN(Cc3cccc(C)c3)S2(=O)=O)cc1 | active |
| Cc1nc2nc(-c3ccccc3)nn2c(Sc2ccccc2NC(=O)c2ccc(Cl)cc2)c1C | inactive |
| Cc1ccc(C2=CC(c3ccc(F)cc3)n3nc(NC(=O)CC(C)C)nc3N2)cc1 (stereo not given) | inactive |
| CCCNC(=O)NCC1CCCN(Cc2ccco2)C1 (stereo not given) | inactive |
| O=C(CN1CCCN(Cc2cccc(F)c2)S1(=O)=O)Nc1ccc(Br)cc1 | inactive |
| Cc1cccc(CN2CCCN(CC(=O)NCc3ccc(Cl)cc3)S2(=O)=O)c1 | inactive |
| Cc1cc(C)cc(Nc2nc(N3CCOCC3)nc3c2cnn3-c2ccccc2)c1 | inactive |
| COc1ccccc1C(=O)Nc1nc2n(n1)C(c1ccc(F)cc1)C=C(c1ccccc1)N2 (stereo not given) | active |
| COCCN1CCCC(O)(CN2CCN(c3nc4ccccc4o3)CC2)C1=O (stereo not given) | inactive |
| CCOc1ccc(NC(=O)Nc2c(C)nc3nc(C4CC4)[nH]n3c2=O)cc1 | inactive |

| SMILES | outcome |
| --- | --- |
| COCCNC(=O)C1(C)Cn2c(cc3ccsc32)C(=O)N1c1ccc(OC)cc1 (stereo not given) | inactive |
| CC(C)CN1CCOC(CCNC(=O)c2cncs2)C1 (stereo not given) | inactive |
| Nc1nc2c(c(-c3cccnc3)n1)CN(C(=O)c1cc(F)c(F)c(F)c1)C2 | inactive |
| COc1ccccc1NCc1nc2nc(C(C)C)cc(=O)n2[nH]1 | active |
| O=C(NCc1ccccc1)c1nc(N2CCOCC2)c2oc3ccccc3c2n1 | inactive |
| CCOc1ccc(C(=O)N2CCN(S(=O)(=O)c3cc4c5c(c3)CCN5C(=O)CC4)CC2)cc1 | inactive |
| CCOC(=O)Cn1c(=O)n(-c2ccc(F)cc2)c2nc(-c3cccs3)nc(C(N)=O)c21 | inactive |
| O=C1CN(Cc2c(F)cccc2Cl)S(=O)(=O)c2ccccc2N1Cc1ccccc1 | inactive |
| CC(C)c1nccn1Cc1nc2ccccc2c(=O)[nH]1 | inactive |
| Cc1cc(NC(=O)c2ccc(C(C)(C)C)cc2)n(-c2ncnc3c2cnn3-c2ccc(Cl)cc2)n1 | inactive |
| O=C(O)CC1CNCCN(C(=O)c2cccc(Oc3ccccc3)c2)C1 (stereo not given) | inactive |
| CCc1ccc(S(=O)(=O)N2CCN(Cc3nc4cccnc4n3-c3ccccc3)CC2)cc1 | inactive |
| c1cc(CN2CCOCC2)cc(-c2ccc(NC3CCCC3)nn2)c1 | active |
| Cc1ccc2c(CC(=O)NCc3csc(C)n3)cc(=O)oc2c1 | inactive |
| CC(NC(=O)CCc1c[nH]c2ccccc12)c1cn2ncsc2n1 (stereo not given) | inactive |
| COc1ccc(NC2=NC(C(=O)Nc3cc(OC)ccc3OC)CC(=O)N2)cc1 (stereo not given) | inactive |
| Cc1ccccc1C(C(=O)N1CCCOCC1)N(C)C (stereo not given) | inactive |
| COCc1nc2cccnc2n1C1CCN(S(=O)(=O)c2ccc(C)c(C)c2)CC1 | inactive |
| c1ccc(C2CCN(CCn3ccnc3C3CC3)C2)cc1 (stereo not given) | inactive |
| O=C(Nc1nc2n(n1)C(c1ccccc1Cl)C=C(c1ccccc1)N2)c1ccccc1F (stereo not given) | active |
| O=C1NC(c2cccnc2)(C2CCNCC2)C(=O)N1Cc1ccccc1F (stereo not given) | inactive |
| CCn1c(=O)n(-c2ccc(C)c(C)c2)c2nc(-c3cccc(F)c3F)nc(C(N)=O)c21 | inactive |
| CCOc1cc(-c2c(-c3ccccc3)ncn2Cc2c(C)n[nH]c2C)ccc1OC | inactive |
| CCn1cc(CN2CCN(C)C3(CCN(C(=O)c4ccco4)CC3)C2)cn1 | inactive |
